# Assay results from the supplement of paper PMC11732987, “Enantioselective OTUD7B fragment discovery through chemoproteomics screening and high-throughput optimisation” (Communications Chemistry, 2025).
# Unmarked numbers belong to inactive results.
# Columns and labels:
# Assay in all cases: log2 ratio of Biotin-Ahx-Ub-VS probe labelling (fragment/DMSO); higher = less target engagement (more negative = stronger competition), active = hit call of the paper (q ≤ 0.05, log2 ratio ≤ -1)
# Conditions in all cases: compound concentration: 200 uM; treatment time: 3 h
# [1] = molecular target: T1, ALG13 (UniProt Q9NP73)
# T1 sequence (whole entry): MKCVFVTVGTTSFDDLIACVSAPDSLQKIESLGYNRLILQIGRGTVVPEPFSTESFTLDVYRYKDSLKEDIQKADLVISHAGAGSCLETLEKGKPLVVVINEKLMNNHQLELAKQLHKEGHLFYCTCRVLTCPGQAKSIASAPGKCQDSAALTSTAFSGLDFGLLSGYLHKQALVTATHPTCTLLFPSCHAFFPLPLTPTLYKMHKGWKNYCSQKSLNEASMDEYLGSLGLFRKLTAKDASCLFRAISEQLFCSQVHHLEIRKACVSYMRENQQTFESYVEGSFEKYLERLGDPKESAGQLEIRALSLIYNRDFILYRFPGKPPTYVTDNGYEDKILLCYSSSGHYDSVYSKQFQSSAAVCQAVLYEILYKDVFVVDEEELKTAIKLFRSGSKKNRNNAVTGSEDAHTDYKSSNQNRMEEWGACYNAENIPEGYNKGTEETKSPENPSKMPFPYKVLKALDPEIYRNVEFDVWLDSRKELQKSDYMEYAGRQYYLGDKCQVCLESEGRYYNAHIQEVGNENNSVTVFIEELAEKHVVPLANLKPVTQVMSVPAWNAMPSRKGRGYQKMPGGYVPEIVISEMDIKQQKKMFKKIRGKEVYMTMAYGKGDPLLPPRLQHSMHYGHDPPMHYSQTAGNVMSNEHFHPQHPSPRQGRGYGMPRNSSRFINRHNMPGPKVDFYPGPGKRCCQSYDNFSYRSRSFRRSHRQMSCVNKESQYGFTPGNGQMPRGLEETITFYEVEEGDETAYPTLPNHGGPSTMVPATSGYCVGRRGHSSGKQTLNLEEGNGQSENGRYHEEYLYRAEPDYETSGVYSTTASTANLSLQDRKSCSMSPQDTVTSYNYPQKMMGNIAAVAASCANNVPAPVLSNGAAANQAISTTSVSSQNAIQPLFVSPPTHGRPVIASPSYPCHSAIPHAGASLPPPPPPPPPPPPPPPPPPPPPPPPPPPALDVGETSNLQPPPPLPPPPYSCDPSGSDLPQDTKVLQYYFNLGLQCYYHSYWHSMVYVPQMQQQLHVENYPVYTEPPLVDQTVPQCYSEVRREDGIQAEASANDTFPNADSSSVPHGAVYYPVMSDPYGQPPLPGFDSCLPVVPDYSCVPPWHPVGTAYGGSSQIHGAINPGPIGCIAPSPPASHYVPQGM
# Procedure, shortened: (§1)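 Global-median-normalised Spectronaut label-free quantities were compared by unpaired t-test, and values are average log2 ratios of fragment over vehicle. Only proteins with ≥2 unique peptides were used. HEK293T lysate (495 µg per sample) was treated in triplicate with fragment at 200 µM or vehicle for 3 h and then with Biotin-Ahx-Ub-VS at 0.5 µM final for 1 h. Labelled DUBs were then NeutrAvidin-enriched, digested with LysC and trypsin, and run by diaPASEF LC-MS/MS.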
# [2] = molecular target: ATXN3 (UniProt P54252)
# Chain of ATXN3 (P54252 whole entry): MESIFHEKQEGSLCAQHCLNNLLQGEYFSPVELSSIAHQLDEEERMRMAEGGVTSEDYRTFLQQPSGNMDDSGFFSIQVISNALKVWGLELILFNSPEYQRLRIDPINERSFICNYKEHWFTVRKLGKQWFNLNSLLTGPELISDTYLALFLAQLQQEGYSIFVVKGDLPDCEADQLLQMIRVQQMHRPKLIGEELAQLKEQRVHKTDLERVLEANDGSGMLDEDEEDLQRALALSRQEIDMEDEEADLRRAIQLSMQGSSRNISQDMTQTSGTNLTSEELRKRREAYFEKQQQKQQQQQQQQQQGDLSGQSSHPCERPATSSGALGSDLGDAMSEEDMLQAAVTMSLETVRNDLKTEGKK
# Procedure, shortened: as §1
# [3] = molecular target: T2, BAP1 (UniProt Q92560)
# T2 sequence (whole entry): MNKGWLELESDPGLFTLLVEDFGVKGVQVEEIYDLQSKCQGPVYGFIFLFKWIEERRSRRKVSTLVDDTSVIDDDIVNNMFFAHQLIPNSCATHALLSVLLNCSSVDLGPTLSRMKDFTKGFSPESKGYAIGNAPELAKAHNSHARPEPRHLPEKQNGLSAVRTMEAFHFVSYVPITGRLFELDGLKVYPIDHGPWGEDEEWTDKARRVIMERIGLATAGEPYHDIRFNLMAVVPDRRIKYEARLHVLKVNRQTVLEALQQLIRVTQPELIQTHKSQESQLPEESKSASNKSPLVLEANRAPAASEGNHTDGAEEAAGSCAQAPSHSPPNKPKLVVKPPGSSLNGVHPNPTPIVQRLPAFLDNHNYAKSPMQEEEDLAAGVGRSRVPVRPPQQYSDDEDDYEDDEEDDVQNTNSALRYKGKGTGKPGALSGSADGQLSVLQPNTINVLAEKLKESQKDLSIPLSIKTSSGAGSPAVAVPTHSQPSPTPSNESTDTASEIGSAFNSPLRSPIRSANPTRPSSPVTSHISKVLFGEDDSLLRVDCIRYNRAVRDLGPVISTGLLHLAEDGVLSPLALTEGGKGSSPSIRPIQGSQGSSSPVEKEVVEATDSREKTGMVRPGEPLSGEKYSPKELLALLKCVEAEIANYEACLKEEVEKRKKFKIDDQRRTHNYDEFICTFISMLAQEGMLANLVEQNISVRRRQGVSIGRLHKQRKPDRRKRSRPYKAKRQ
# Procedure, shortened: as §1
# [4] = molecular target: EIF3F (UniProt O00303)
# Chain of EIF3F (O00303 whole entry): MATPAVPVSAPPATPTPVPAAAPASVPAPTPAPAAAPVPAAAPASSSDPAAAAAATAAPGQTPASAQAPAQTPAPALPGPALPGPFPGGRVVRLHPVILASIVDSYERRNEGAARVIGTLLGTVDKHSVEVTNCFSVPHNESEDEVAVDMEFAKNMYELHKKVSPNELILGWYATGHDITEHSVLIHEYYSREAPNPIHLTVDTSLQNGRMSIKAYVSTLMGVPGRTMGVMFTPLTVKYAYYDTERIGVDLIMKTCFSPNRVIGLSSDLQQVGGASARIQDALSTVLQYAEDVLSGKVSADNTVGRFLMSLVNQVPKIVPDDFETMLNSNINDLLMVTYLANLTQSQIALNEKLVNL
# Procedure, shortened: as §1
# [5] = molecular target: EIF3H (UniProt O15372)
# Chain of EIF3H (O15372 whole entry): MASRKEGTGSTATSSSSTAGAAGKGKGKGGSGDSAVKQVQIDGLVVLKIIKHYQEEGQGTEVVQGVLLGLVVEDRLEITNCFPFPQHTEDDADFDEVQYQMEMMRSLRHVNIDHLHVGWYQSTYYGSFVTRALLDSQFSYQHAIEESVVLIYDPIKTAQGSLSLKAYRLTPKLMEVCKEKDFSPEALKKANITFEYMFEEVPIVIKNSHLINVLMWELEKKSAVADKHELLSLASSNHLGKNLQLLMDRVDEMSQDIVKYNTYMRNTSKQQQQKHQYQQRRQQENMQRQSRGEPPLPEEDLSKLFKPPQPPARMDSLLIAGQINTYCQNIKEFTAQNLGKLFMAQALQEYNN
# Procedure, shortened: as §1
# [6] = molecular target: T3, FAM105A (UniProt Q9NUU6)
# T3 sequence (whole entry): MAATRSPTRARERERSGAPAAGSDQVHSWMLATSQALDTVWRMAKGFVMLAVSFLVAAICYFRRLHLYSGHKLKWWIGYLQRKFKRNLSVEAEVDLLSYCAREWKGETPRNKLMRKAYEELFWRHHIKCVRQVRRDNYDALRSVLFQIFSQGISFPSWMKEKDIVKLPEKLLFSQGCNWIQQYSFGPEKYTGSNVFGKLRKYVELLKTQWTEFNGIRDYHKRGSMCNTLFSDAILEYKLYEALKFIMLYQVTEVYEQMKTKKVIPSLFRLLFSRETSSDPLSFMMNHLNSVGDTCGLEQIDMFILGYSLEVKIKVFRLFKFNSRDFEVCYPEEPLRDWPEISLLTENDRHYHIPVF
# Procedure, shortened: as §1
# [7] = molecular target: OTUB1 (UniProt Q96FW1)
# Chain of OTUB1 (Q96FW1 whole entry): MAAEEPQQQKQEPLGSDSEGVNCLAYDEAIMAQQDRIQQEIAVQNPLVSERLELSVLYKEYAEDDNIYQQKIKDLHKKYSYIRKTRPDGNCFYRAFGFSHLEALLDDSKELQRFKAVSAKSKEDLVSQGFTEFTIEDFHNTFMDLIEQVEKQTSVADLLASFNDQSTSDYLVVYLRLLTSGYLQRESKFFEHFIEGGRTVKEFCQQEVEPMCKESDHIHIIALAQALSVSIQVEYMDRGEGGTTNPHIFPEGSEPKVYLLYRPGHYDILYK
# Procedure, shortened: as §1
# [8] = molecular target: T4, OTUD4 (UniProt Q01804)
# T4 sequence (whole entry): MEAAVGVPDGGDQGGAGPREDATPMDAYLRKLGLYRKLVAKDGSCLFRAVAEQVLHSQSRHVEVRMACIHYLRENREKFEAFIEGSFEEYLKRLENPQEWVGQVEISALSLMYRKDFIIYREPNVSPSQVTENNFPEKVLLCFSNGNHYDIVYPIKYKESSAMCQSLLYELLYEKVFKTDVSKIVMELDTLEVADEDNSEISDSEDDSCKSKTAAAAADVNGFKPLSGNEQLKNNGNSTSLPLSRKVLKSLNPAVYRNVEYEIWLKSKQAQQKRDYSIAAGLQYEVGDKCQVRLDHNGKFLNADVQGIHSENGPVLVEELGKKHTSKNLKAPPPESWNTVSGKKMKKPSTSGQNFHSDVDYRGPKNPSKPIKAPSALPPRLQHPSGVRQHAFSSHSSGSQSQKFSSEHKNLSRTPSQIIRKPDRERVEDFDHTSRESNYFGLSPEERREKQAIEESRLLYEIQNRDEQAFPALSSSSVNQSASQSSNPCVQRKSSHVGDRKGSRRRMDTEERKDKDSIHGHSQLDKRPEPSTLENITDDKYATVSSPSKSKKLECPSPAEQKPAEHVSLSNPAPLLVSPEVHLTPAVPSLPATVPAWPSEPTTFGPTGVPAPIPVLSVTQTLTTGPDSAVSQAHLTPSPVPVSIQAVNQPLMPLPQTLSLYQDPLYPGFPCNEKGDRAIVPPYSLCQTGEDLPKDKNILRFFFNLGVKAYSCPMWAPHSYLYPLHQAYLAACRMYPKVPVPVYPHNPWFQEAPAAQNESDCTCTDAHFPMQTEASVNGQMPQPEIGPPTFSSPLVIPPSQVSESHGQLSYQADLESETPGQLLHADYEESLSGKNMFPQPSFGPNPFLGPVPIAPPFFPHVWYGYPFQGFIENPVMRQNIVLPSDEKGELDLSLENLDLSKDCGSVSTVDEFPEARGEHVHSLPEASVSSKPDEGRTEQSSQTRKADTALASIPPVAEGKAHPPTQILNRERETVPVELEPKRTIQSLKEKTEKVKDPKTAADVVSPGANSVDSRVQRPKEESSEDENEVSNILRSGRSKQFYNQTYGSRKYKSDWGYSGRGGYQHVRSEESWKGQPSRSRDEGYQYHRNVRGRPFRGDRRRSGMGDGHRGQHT
# Procedure, shortened: as §1
# [9] = molecular target: T5, OTUD5 (UniProt Q96G74)
# T5 sequence (whole entry): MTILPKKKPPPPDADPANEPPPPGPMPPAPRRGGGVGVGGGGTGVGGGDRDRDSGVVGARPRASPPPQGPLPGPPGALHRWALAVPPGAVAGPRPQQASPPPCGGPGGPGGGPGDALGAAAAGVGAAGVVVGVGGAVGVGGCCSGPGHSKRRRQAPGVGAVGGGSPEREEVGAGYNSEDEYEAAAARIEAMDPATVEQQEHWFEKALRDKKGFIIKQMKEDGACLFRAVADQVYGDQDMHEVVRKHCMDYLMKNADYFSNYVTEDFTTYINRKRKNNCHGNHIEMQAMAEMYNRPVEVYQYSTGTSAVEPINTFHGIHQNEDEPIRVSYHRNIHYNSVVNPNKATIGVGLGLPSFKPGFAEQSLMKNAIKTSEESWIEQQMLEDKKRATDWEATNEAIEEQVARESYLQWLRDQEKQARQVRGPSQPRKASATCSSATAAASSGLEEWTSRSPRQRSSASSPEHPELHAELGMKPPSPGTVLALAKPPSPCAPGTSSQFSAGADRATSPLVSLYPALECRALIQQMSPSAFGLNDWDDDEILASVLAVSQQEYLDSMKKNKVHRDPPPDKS
# Procedure, shortened: as §1
smiles,measurement,setting,value
CCC(NC(=O)CCl)c1ccc(Cl)cc1 (centres undefined),log2 ratio of Biotin-Ahx-Ub-VS probe labelling,[1],0.101
same,log2 ratio of Biotin-Ahx-Ub-VS probe labelling,[2],-0.139
same,log2 ratio of Biotin-Ahx-Ub-VS probe labelling,[3],-2.81 (active)
same,log2 ratio of Biotin-Ahx-Ub-VS probe labelling,[4],-0.0176
same,log2 ratio of Biotin-Ahx-Ub-VS probe labelling,[5],-0.0528
same,log2 ratio of Biotin-Ahx-Ub-VS probe labelling,[6],0.315
same,log2 ratio of Biotin-Ahx-Ub-VS probe labelling,[7],-0.267
same,log2 ratio of Biotin-Ahx-Ub-VS probe labelling,[8],-0.628
same,log2 ratio of Biotin-Ahx-Ub-VS probe labelling,[9],-0.123
